Source: PubChem (The Scripps Research Institute Molecular Screening Center)
M1 ag parental = counter-screen for M1 agonists: effect in parental CHO-K1 cells. Fluo-8 calcium fluorescence; scaled to maximal ATP response, vehicle zero. activation, % at 3 µM. actives 0.48% (n = 360,000). AID 602248; in the data active means activation above about 15%;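 further: untransfected CHO-K1 host cells lacking M1 receptor as counterscreen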
CHO-K1 Ca PAM = nonselective activator or artifact in parental CHO-K1 calcium assay. ATP EC20, Fluo-8 calcium fluorescence; 0% at ATP EC20, 100% at ATP max. activation, % at 3 µM. actives 0.02% (n = 360,000). AID 602247;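 active means activation above the run cutoff, the mean activation of all test compounds plus 3 SD, cut at about 40% in these data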;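 further: peak over basal fluorescence ratio in a 140 s read after ATP addition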
CHO-K1 Ca antag = nonselective inhibitor or artifact in parental CHO-K1 cells; ATP-induced calcium, Fluo-8 fluorescence; inhibition, % at 3 µM; actives 0.6% (n = 360,000); AID 602250;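 active means inhibition above a per-plate cutoff, the plate's mean sample inhibition plus 3 SD, cut at about 24% in these data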;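 further: 0% = DMSO plus EC80 ATP and 100% = DMSO alone without ATP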
M1 PAM = potentiates human M1 receptor response to acetylcholine; activation, % at 3 µM; P11229; CHO-K1 hM1, Fluo-8 calcium fluorescence, ACh EC20; 0% = ACh EC20, 100% = maximal ACh; AID 588819; actives 0.088% (n = 360,000); in the data active means activation above about 19%, passing the limit was not always enough
Target sequence (P11229 whole entry, looked up): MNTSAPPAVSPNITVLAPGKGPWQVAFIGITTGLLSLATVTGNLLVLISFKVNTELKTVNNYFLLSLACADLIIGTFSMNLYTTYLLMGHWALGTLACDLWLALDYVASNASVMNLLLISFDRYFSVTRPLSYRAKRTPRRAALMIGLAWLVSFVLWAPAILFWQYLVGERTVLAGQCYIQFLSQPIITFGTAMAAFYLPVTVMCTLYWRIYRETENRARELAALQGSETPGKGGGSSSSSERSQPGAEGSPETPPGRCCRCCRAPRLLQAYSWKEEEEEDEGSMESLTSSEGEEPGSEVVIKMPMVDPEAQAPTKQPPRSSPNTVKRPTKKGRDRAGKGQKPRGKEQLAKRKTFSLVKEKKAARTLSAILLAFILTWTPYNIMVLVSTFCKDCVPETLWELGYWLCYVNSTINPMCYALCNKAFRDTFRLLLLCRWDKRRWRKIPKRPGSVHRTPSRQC
M1 ag = activates human CHRM1 receptor. CHO-K1 hM1, Fluo-8 calcium fluorescence, agonist mode; 0% DMSO, 100% acetylcholine EC100. activation, % at 3 µM. actives 0.33% (n = 360,000);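 active means activation above the run's mean compound activation plus 3 SD, cut at about 16% in these data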;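 further: peak over basal fluorescence ratio within a 140 s kinetic read after compound addition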
M1 antag = human CHRM1 antagonism; P11229; CHO-K1 hM1, Fluo-8 calcium fluorescence, ACh EC80 antagonist; inhibition, % at 3 µM; actives 1.3% (n = 360,000);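 active means percent inhibition above its own plate's cutoff, namely the mean of that plate's compound wells plus 3 SD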;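 further: peak over basal fluorescence ratio during 140 s after agonist addition; 0% = ACh EC80 plus DMSO and 100% = DMSO alone without agonist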
* hit, by the source's call. Rows were chosen to be rich in hits. Some 2.3% of all compounds tested hit in one or more screens of this group.

SMILES	M1 ag parental	CHO-K1 Ca PAM	CHO-K1 Ca antag	M1 PAM	M1 ag	M1 antag
O=C(CN1C(=O)S/C(=C/c2cccs2)C1=O)N1CCOCC1	-0.5	-6.0	17.7	-10.6	-3.2	37.8*
COc1ccccc1CNC(=O)C1COc2ccccc2O1 (configuration not stated)	0.4	14.5	-2.2	3.9	-3.4	-7.9
O=C1C(=Cc2cccn2-c2ccccc2)C(=O)c2ccccc21	15.3*	17.0	-5.5	6.8	-5.9	-3.6
Cc1ccc(NC(=O)[C@@H]2CCCN2C(=O)c2cccs2)cc1S(=O)(=O)N1CCCCC1	0.1	22.6	-19.9	5.9	-7.8	-11.6
CC(C)CNS(=O)(=O)c1ccc(CCC(=O)Nc2ccc3c(c2)OCCO3)cc1	1.2	9.8	-3.8	13.0	-1.0	-3.0
CC12CCC(C(=O)NNC(=O)c3ccccc3)(OC1=O)C2(C)C (configuration not stated)	-0.4	-20.3	17.6	4.8	-3.3	-5.6
COc1cc(C)c(NC(=S)Nc2cccc(Cl)c2C)cc1OC	-0.1	17.2	-9.4	11.3	-4.5	-12.1
COc1cccc(C(NC(C)=O)c2nc(-c3ccc(F)cc3OC)cs2)c1 (configuration not stated)	0.2	10.9	-5.4	-6.0	-3.4	4.3
O=c1c2ccccc2oc2c1oc1ccccc12	0.4	23.3	-19.9	2.8	-9.4	-8.5
O=C(c1ccccc1Cl)N1CCNCC1	1.1	-8.4	18.3	-8.0	-4.2	20.4
OC(CN1CCOCC1)CN(c1ccccc1)c1ccccc1 (configuration not stated)	0.0	0.7	-5.7	-0.4	-8.5	-1.5
CCOC(=O)CSc1nnc2cc(C)c3ccccc3n12	0.0	8.1	-2.8	18.8*	-4.0	-13.2
CC(C)Oc1cccc(C(=O)C2CCCN(Cc3ccc(Oc4ncccn4)cc3)C2)c1 (configuration not stated)	1.2	-7.1	-9.5	-28.0	-8.8	83.2*
C[C@H](CO)N1C[C@H](C)[C@@H](CN(C)S(=O)(=O)c2ccccc2)OCc2cn(nn2)CCCC1=O	4.0	5.5	15.5	-13.4	-7.9	24.4*
CCN(CC)S(=O)(=O)c1ccc(C(=O)Nc2ccc(Cc3ccncc3)cc2)cc1	15.4*	-21.4	16.3	-14.0	0.3	26.1
C[C@@H]1CN([C@H](C)CO)C(=O)CCCn2nncc2CO[C@@H]1CN(C)S(=O)(=O)c1ccccc1C#N	0.1	14.6	-10.2	27.0*	-7.7	-29.0
CCCCN1C(=O)C(CC(=O)NC2CCCC2)CC(C(=O)N(CC)CC)=C1C (configuration not stated)	-0.5	-3.6	26.2*	13.4	-0.3	-7.2
COc1cc2c(cc1NC(=S)Nc1ccccc1C)oc1ccccc12	0.0	16.7	-8.6	25.1*	-4.8	-15.4
O=C(OCCNc1nc(-c2ccccc2)nc2ccccc12)c1cccnc1	3.9	2.9	1.5	8.1	-7.0	-2.2
O=C(Nc1cccc(F)c1)Nc1cccc(Cl)c1	16.5*	-8.8	30.4*	-21.0	3.0	42.6*
Cc1ccc(C)c(N2CCN(C(=O)CCCOc3cc(=O)n(C)c4ccccc34)CC2)c1	6.4	12.8	15.4	-13.2	2.1	37.0*
COc1ccc(CN2CCN(C(=O)CCC(=O)Nc3nnc(C(F)(F)F)s3)CC2)cc1F	7.1	9.3	-28.1	-9.5	-2.9	9.1
COc1ccc(-n2c(COc3cccc4ccccc34)nnc2SC(C)C(=O)O)cc1 (configuration not stated)	-1.0	-6.0	31.6*	4.6	-10.7	4.5
O=C(CN1C(=O)c2cccnc2Oc2ccc(Cl)cc21)NCCCc1ccccc1	9.2	14.6	1.5	-8.8	1.9	30.0*
CCOc1ccccc1C(=O)OC(C)C(=O)Nc1ccc(S(=O)(=O)N2CCCC2)cc1 (configuration not stated)	-0.4	-16.7	25.3*	-12.2	-5.4	28.6*
COc1ccc(/C=C/C(=O)NCCSCc2ccco2)cc1OC	0.7	-11.2	0.0	3.9	-2.5	-11.7
O=C(C1CCCN(S(=O)(=O)c2ccc(F)cc2)C1)N1CCCCCC1 (configuration not stated)	1.2	-6.0	-7.8	-1.6	-1.9	7.2
O=C(CN(Cc1ccccc1Cl)C(=O)c1csnn1)NC1CCCC1	-0.6	0.9	-3.4	-0.9	-3.9	2.6
O=S(=O)(c1cc(F)ccc1F)N1CCN(c2ncnc3ccccc23)CC1	18.1*	-2.9	4.7	-12.9	-0.1	30.8*
